High-throughput results deposited in PubChem BioAssay by National Center for Advancing Translational Sciences (NCATS).
Gal4-VP16 FLuc – counter-screen for ROR gamma inhibitors: Gal4-VP16 reporter. Drosophila S2 Gal4-VP16 UAS-luciferase, luminescence, 20 h. Potency, µM (top dose mostly 53.6 µM), for inactives: at the top dose activity, negative = inhibition, actives largely listed as inhibitors. hit rate 3.5% among 310,000. AID 2546;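 also: Gal4-VP16 expression switched on by copper sulfate through the metallothionein promoter; potency is read from the fitted curve at half-maximal effect; % is scaled to controls: 0 for no effect and ±100 for the full control effect; nearly all actives have a fitted effect of over 50% in size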
MCF10A rerep – DNA re-replication induction in MCF 10a cells. MCF 10A DNA re-replication, Hoechst nuclear intensity, 48 h. Potency, µM (doses to about 46.1 µM), inactives show at the highest dose activity, positive = re-replication, most hits filed as activators. hit rate 2.9% among 350,000; also: potency is read from the fitted curve at half-maximal effect; % of control where 0% means no effect; nearly all actives have a fitted effect of over 50% in size
SW480 rerep – induces DNA re-replication in SW480 colon adenocarcinoma cells. SW480 DNA re-replication, Hoechst DNA content imaging, 48 h. Potency, µM (doses to about 46.1 µM), for the others: top-dose re-replication activation, hits mostly activators. hit rate 1.8% among 340,000; also: potency is read from the fitted curve at half-maximal effect; % of control where 0% means no effect; nearly all actives have a fitted effect of over 55% in size
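Quantitative HTS format with DMSO vehicle controls; 48 hr drug incubation at 37 C, then 40 min Hoechst staining and scanning imager measurement at 405 nm excitation.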
IL1B secr inh – blocks inflammasome-driven IL-1 beta release. THP-1 LPS/ATP IL-1B secretion, AlphaLISA, 16 h; hits give low values. activity change, % at 57.5 µM. hit rate 4.7% among 360,000. AID 743279; in the data active = activity change below about -50%; inconclusive = mostly about -30% to -49%; also: % is scaled to controls: 0 for no effect and ±100 for the full control effect
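THP-1 cells pretreated 1 hr with compounds (up to 57.5 uM final), then stimulated with LPS (250 ng/mL final) plus ATP (1.25 mM final); secreted IL-1B measured by AlphaLISA after 16 hr, decreased signal indicating inhibition.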
RORg inh – inhibitors of mouse ROR gamma transcriptional activity; P51450; Drosophila S2 Gal4-RORgamma UAS-luciferase reporter, 20 h; Potency, µM (series often up to 53.6 µM), inactives show top-dose activity change, negative = inhibition, most hits filed as inhibitors; hit rate 5.4% among 310,000; AID 2551; also: potency is read from the fitted curve at half-maximal effect; % is scaled to controls: 0 for no effect and ±100 for the full control effect; nearly all actives have a fitted effect of over 60% in size
Target sequence (P51450 whole entry, looked up, the tested form may be a part): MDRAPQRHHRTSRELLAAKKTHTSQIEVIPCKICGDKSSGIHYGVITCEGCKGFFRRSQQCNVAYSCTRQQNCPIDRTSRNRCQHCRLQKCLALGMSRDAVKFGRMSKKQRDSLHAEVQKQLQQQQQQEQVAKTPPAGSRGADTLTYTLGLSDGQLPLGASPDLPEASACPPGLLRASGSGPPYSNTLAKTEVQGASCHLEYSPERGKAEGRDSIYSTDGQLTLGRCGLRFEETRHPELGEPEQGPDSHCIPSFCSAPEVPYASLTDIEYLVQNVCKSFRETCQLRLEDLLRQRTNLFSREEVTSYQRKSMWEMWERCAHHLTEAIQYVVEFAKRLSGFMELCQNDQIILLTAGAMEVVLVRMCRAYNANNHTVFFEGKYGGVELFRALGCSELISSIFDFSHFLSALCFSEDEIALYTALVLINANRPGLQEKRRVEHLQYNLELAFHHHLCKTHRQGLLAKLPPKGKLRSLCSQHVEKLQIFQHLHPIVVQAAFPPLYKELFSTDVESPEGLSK
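Schneider cells (Drosophila), stable Gal4 DBD–ROR gamma + UAS-luc; 1 hr cmpd preincubation; Cu2+ induction 700 uM final; 20 hr ambient; luminescence.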
* marks the source's active call; other numbers are inactive results; ? = inconclusive; . = no result given; ! = not active in a repeat; [ ] = remark or other dose. An excerpt weighted towards active compounds, which were near 11% of everything screened. Unless noted, calls follow the shape of the dose curve; as a rule, active = well fitted curve in the direction sought with a large enough effect; inconclusive = small, poorly fitted or top-dose-only effect, or another doubt; inactive = no such curve, though single readings can be large; an effect the other way counts as inactive or inconclusive.

SMILES | Gal4-VP16 FLuc | MCF10A rerep | SW480 rerep | IL1B secr inh | RORg inh
COCCn1c(=O)c(-c2cc(F)cc(F)c2)nc2cnc(Oc3cccc(Cl)c3)nc21 | 7.2% | . | . | . | 30.3%
Cc1ccc(-c2cc(C(=O)N3CCN(C(=O)c4ccco4)CC3)[nH]n2)cc1C | -6.0% | 1.1% | 27.0% | ? | 20.2%
CC(=O)C1=NN(c2ccccc2)C(c2ccc3c(c2)OCO3)N1c1ccccc1 (configuration not stated) | -5.7% | 8.2µM* | 5.8µM* | 28.4 | 15.9%
C/C(=N\Nc1nc2ccccc2s1)c1cccs1 | 3.55µM* | ? | ? | -83.3* | 0.708µM*
C#CCNC(=O)C[C@@H]1C[C@@]2(C(=O)OC)CCCCC=C2N(Cc2ccc3c(c2)OCO3)C1=O | . | . | . | 10.9 | .
CCN(C(=O)c1ccc2c(Cl)c3c(nc2c1)CCC3)c1ccc(C)c(C)c1 | -9.0% | ? | ? | -80.7* | ?
O=S(=O)(N/N=C/c1ccccc1OCc1ccc(Cl)cc1)c1ccccc1 | -2.4% | 3.26µM* | ? | 5.5 | 29.5%
C=C1/C(=C\C=C2/CCC[C@]3(C)[C@@H]([C@H](C)CCCC(C)(C)O)CC[C@@H]23)C[C@@H](O)C[C@@H]1O | ? | 21.1µM* | 1.5% | . | 10µM*!
CCNc1ccc(S(N)(=O)=O)cc1[N+](=O)[O-] | 6.7% | -3.0% | -11.2% | 9.5 | -2.3%
CCO[C@@H]1OC(C(=O)NCc2nc3ccccc3[nH]2)=C[C@H](C(C)(C)C)[C@H]1CCCO | . | 4.11µM* | ? | 33.6 | .
CCN1CCN(c2ccc(S(=O)(=O)N3CCCCC3)cc2NC(=O)COc2ccccc2)CC1 | . | 9.7% | 9.7% | -54.9* | .
O=C(Nc1cccc(C(=O)O)c1)/C(=C\c1ccc2c(c1)OCO2)NC(=O)c1ccccc1Cl | 1.6% | -13.7% | 0.3% | 0.0 | -14.2%
Cc1cc(Cl)ccc1NC(=O)C1CCN(S(C)(=O)=O)CC1 | 5.2% | -23.9% | 3.2% | 11.2 | 0.1%
Fc1ccc(Nc2ccnc(Nc3ccc(F)cc3)n2)cc1 | ? | ? | 2.5% | -93.5* | 36.2%
CCn1c(CNS(=O)(=O)c2ccc(Br)cc2)n[nH]c1=S | 0.1% | -20.7% | ? | 24.7 | -29.4%
Cn1c(Cn2c3ccccc3c3ccccc32)n[nH]c1=S | 12.6µM* | 5.4% | -21.7% | 4.2 | 3.55µM*
CCCOc1ccc(C(=O)NNC(=S)NC(=O)c2cccs2)cc1 | 7.94µM* | -4.9% | ? | 55.3 | 8.91µM*
C=C(C)C(O)/C=C/c1ccc(C)cc1 (configuration not stated) | -2.1%[10 µM] | . | . | . | 4.7%[10 µM]
O=C(CCl)Nc1ccccc1Sc1ccccc1 | -8.5% | ? | -6.0% | ? | -57.6%
COc1ccc(OC)c(Nc2cc(C)nc3ccc(C)cc23)c1 | . | ? | 18.4µM* | -77.3* | .
CC(=O)Nc1ccc(S(=O)(=O)NC2CCCCCC2)cc1 | -11.5% | 21.9% | -5.7% | 2.6 | 8.7%
CCCCn1c(N)c(N(C)C(=O)c2ccccc2Oc2ccccc2)c(=O)[nH]c1=O | . | 16.4% | ? | -12.4 | .
CCCCC(CC(O)COCCC)c1n[nH]c(=S)n1-c1ccccc1 (configuration not stated) | ? | -15.8% | -9.0% | 51.4 | 11.2µM*
Cc1ccc(Nc2cc(C)nn2-c2nc(C)cc(C)n2)cc1 | 3.16µM* | ? | 2.6% | -27.7 | ?
O=C(NCc1ccccc1)C1Cc2c(-c3ccc(Cl)cc3)ccnc2O1 (configuration not stated) | . | . | . | 53.5 | .
O=C(NCCCN1CCOCC1)c1cc(-c2ccc(Cl)s2)nc2ccccc12 | . | ? | ? | -77.6* | .
CS(=O)(=O)OCC(O)C(O)COS(C)(=O)=O (configuration not stated) | 0.2% | 20.3% | 19.0% | . | 8.7%
Cc1cccc(S(=O)(=O)Nc2ccc(-c3nc4ccc(C)cc4s3)cc2)c1 | -25.3% | 18.4µM* | ? | -12.1 | 5.62µM*
